TRHR ag = agonists of human TRH receptor; P34981; TRHR cells, calcium flux fluo-8, FDSS agonist mode; activation, % at 2 µM; hit rate 0.18% among 360,000; AID 493084; also: 0% is about no effect
Target sequence (P34981 whole entry, looked up): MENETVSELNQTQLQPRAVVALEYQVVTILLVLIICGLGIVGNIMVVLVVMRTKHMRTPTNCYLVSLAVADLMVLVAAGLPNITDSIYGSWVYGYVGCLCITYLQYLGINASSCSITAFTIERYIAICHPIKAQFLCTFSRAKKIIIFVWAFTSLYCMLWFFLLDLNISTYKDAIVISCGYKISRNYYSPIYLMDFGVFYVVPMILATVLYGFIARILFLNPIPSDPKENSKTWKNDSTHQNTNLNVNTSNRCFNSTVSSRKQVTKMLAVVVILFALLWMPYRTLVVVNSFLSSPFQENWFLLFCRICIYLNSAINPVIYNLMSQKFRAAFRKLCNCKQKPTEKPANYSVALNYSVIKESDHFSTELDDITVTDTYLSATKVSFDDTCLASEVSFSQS
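Agonist-mode FDSS calcium read (Ex 480/Em 530, 1 s cycles) in 1536-well TRHR cells with fluo-8 dye, after 10-cycle baseline and 23 nL compound addition; TRH at EC20 (10 nM final) added afterwards for the enhancer phase.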
D1 ag = agonists of human D1 dopamine receptor | P21728 | HEK293 T-REx D1 cells, calcium flux, agonist mode | activation, % at 2 µM | hit rate 1% among 360,000 | AID 504660; also: 0% is about no effect
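Tetracycline-induced HEK293 TREx D1 cells, force-coupled to calcium signalling, were dye-loaded with a no-wash calcium kit. Compound was pin-added after a 10 s baseline. Fluorescence was read kinetically at 1 cycle/s for 180 s, with calcium rises flagged as agonism.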
D1 potentiator = potentiators of human D1 dopamine receptor | potentiation, % at 10 µM | P21728 | hit rate 0.036% among 360,000 | HEK293 TREx D1 cells, calcium flux, dopamine EC20 potentiation; in the data active = potentiation above about 30%; also: 0% is about no effect
USP1-UAF1 inh = inhibitors of human USP1/UAF1 deubiquitinase; hit rate 0.23% among 390,000; Potency, µM (highest dose often 57.1 µM), for inactives: top-dose activity change, negative = inhibition, usual class: inhibitors; recombinant USP1/UAF1, Ub-Rhodamine cleavage fluorescence; O94782; AID 743255; active = well fitted inhibition curve with a large enough effect; inconclusive = small, poorly fitted or top-dose-only effect; inactive = no such curve, though single readings can be large or run the other way; also: potency is read from the fitted curve at half-maximal effect; % is scaled to controls: 0 for no effect and ±100 for the full control effect; nearly all actives have a fitted effect of over 60% in size
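USP1/UAF1 complex (1 nM) preincubated 15 min at room temperature with compound, then Ub-Rho substrate (150 nM final) added. Kinetic fluorescence at 480/540 nm over 6 reads at 60 s intervals; 50 mM HEPES pH 7.8, 0.5 mM EDTA, 0.1 mg/ml BSA, 1 mM TCEP, 0.01% Tween-20.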
TRHR enhancer = TRH receptor (human) allosteric enhancement. P34981. TRHR cells, fluo-8 calcium fluorescence, EC20 TRH enhancement. enhancement, % at 2 µM. hit rate 0.66% among 360,000; in the data active = enhancement above about 30%; also: 0% is about no effect
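Enhancer read-out: after compound pinning and an initial kinetic agonist-mode read, an EC20 of TRH (10 nM final) was injected and fluo-8 calcium signal (Ex 480/Em 530) followed at 1 s/cycle for 100 cycles in TRHR-expressing cells.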
D1 antag = human D1 dopamine receptor antagonism | P21728 | HEK293 TREx D1 cells, calcium flux, dopamine EC80; hits give low values | activity change, negative = inhibition, % at 10 µM | hit rate 3.2% among 360,000; in the data active = activity change below about -30%; also: % is scaled to controls: 0 for no effect and ±100 for the full control effect
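Allosteric or orthosteric antagonism assessed as attenuation of the calcium response to EC80 dopamine, added 180 s after compound, in induced HEK293 Trex D1 cells loaded with no-wash calcium dye.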
Active calls of the source: *; ? = inconclusive; . = no result shown; ! = not active in a repeat. Shown are actives, neighbours in structure and some others; about 4.4% of the full set was active somewhere. Rule as the data show it, unless noted: active = activation above about 30%; inactive = the rest.

SMILES	TRHR ag	D1 ag	D1 potentiator	USP1-UAF1 inh	TRHR enhancer	D1 antag
O=C(CC1Oc2ccccc2NC1=O)NC1CCCC1 (centres undefined)	1	0	-4	?	-1	-40*
COc1ccc(CNc2nc3ccccc3n2CCN2CCCCC2)cc1	0	5	-4	-22%	-3	.
CC(=O)N1CCCc2cc(S(=O)(=O)NCCC3=CCCCC3)ccc21	-1	13	-7	-13%	-5	-30*
CC(=O)c1ccc(N2CCN(S(=O)(=O)c3c(C)nc4sc(C)cn4c3=O)CC2)cc1	0	2	0	-46%	3	-12
CCOc1ccc(NC(=O)N2CCC(c3ccc(C)cc3)C2)cc1 (centres undefined)	-1	1	-6	-9%	-2	-31*!
CC(=O)c1cccc(NC(=O)CCn2nc(C)c(S(=O)(=O)N3CCCCC3)c2C)c1	-1	2	0	8%	-4	-5
CC(C)CN(C(=O)COC(=O)c1cccnc1Cl)c1c(N)n(Cc2ccccc2)c(=O)[nH]c1=O	1	2	-9	-2%	-2	-35*
COc1cccc(NC(=O)Nc2nc(-c3ccc(OC)c(OC)c3)cs2)c1	0	8	-8	-18%	-3	-40*
O=C(NC1CCCN(Cc2ccc(Cl)cc2)C1)c1ccnc(Cl)c1 (centres undefined)	-2	-2	-1	-17%	32*	-2
CCOc1ccc2nc(Cl)c(C3CC(c4ccc(C)cc4)=NN3C(=O)CCC(=O)O)cc2c1 (centres undefined)	0	-1	3	?	-1	5
CCOc1ccc(NC(=O)CN2C(=O)COc3ccc(S(=O)(=O)NC4CCCC4)cc32)cc1	0	-1	1	-24%	1	-3
Cc1[nH]c(=O)[nH]c(=O)c1C1N2CC3(C(C)C)CN1CC(C(C)C)(C2)C3=O (centres undefined)	1	-1	-1	-14%	-3	9
O=C(NC1CCCC1)C(c1ccsc1)N(C(=O)Cc1cccs1)c1cccc(F)c1 (centres undefined)	0	5	-9	-25%	-1	-32*
Cc1ccc(NS(=O)(=O)c2ccc(OCC(=O)NCC3CCCO3)cc2)cc1 (centres undefined)	1	10	-4	-19%	-3	-38*
CCOc1cc(C(=O)Nc2ccc3oc(-c4ccc(CC)cc4)nc3c2)cc(OCC)c1OCC	1	4	0	1%	36*	-11
Cn1nnnc1Sc1ncnc2scc(-c3cccc(Cl)c3)c12	-1	4	6	.	-6	14
CCN(CC)CCCNC(=S)N1CCN(c2nc3ccccc3n2CC)CC1	0	1	-11	-13%	1	-35*
Cn1nnnc1SCCCNCc1cc(Cl)ccc1OCc1ccccc1	1	40*	-1	-22%	-2	-26
CC(=O)c1cccc(NS(=O)(=O)c2cc3c(cc2C)NC(=O)CO3)c1	-1	3	1	-11%	6	-22
O=C(NCc1cc(C(F)(F)F)ccc1Cl)c1cccc2c1C(=O)c1ccc(N3CCCCC3)cc1S2(=O)=O	.	.	.	20µM*	.	.
CS(=O)(=O)c1ncc(Cl)c(C(=O)Nc2ccc3ccccc3c2)n1	0	3	-10	-10%	-7	-33*
Cc1cccc(CNC(=O)C2CCN(c3nnc(-n4c(C)ccc4C)s3)CC2)c1	0	-3	-1	-14%	2	4
Cc1ccccc1OCc1nc2ccccc2c(=O)n1/N=C/c1cn[nH]c1-c1ccccc1	1	2	2	-19%	5	0
Cc1ccc(C(=O)Nc2cccc(OCc3cc(=O)n4c5c(sc4n3)CCCC5)c2)cc1	-1	0	-1	-22%	2	-25
NCCOc1ccc(C23CC4CC(CC(C4)C2)C3)cc1	0	127*	36*	-22%	3	56
SMILES	TRHR ag	D1 ag	D1 potentiator	USP1-UAF1 inh	TRHR enhancer	D1 antag
CCOc1ccc(C(=O)NC(C)CCc2ccccc2)cc1 (centres undefined)	-1	7	-2	-17%	-1	-25
COc1ccc(N(Cc2cccs2)C(=O)COc2ccc(C(C)C)cc2)cc1	2	22	-1	-7%	-2	-18
N#C/C(=C(O)\C=C\c1ccccc1)c1nc2ccccc2[nH]1	1	3	-16	-21%	6	-31*
O=C(COC(=O)CSc1ccc(F)cc1)NC1CC1	.	.	.	-15%	.	.
Cc1ccc(C)c(N2CCN(c3nccn4nc(-c5ccc(Br)cc5)cc34)CC2)c1	-1	7	-1	-15%	-4	-3
CCCCN(CC)CCCNC(=O)c1cn(CC)c2ccc(S(=O)(=O)N3CCOCC3)cc2c1=O	1	1	0	-7%	-3	-5
Cc1cc(C)cc(OCC(=O)Nc2ccc(-c3nc4ccccc4o3)cc2)c1	2	9	-3	-9%	-4	-32*
O=C(CSc1nnc(CNC(=O)c2cccs2)o1)Nc1ccc2c(c1)OCO2	0	-2	-2	7%	-1	-36*
O=c1c2c3c(sc2nnn1Cc1ccc(Br)cc1)CCCC3	0	3	-2	-7%	6	-2
CCn1cc(C(=O)NCc2ccccc2Cl)c(=O)c2cc(S(=O)(=O)N3CCCCCC3)ccc21	0	4	-2	-25%	-3	-62*
CC(C)c1nn2c(=O)cc(COC(=O)C3CCCCC3)nc2s1	0	3	-4	-12%	3	12
O=C(NCc1ccccc1Cl)C1CCCN1C(=O)NCc1ccccc1 (centres undefined)	0	1	-3	-23%	0	-44*
O=C(CSc1ccccn1)Nc1ccc(Cl)c([N+](=O)[O-])c1	0	8	-5	-9%	1	-34*
Cc1ccc(CNc2ncnc3c2c(-c2ccccc2)cn3-c2cccc(Cl)c2)cc1	0	-4	0	-1%	-4	4
CCCn1c2ccccc2c2cnn(CC(=O)N3CCC(C(=O)OCC)CC3)c(=O)c21	-1	-1	3	-14%	-12	9
COc1ccc(CNS(=O)(=O)c2cnc(N)nc2)c(OC)c1	0	2	-5	-17%	6	-6
CCC(Sc1nc2nccnc2c(=O)n1Cc1ccc(Cl)cc1)C(=O)NC1CCCCC1 (centres undefined)	0	0	0	-12%	8	9
CCc1cccc(C)c1Nc1c(-c2ccc(N3CCOCC3)cc2)nc2ncccn12	10	32*	-1	-22%	0	11
COc1ccc(C)cc1NC(=O)COC(=O)Cc1ccc(-c2ccccc2)cc1	-1	15	0	-13%	-2	-36*

Source: PubChem (National Center for Advancing Translational Sciences (NCATS))
